Experimental data taken from PubChem BioAssay (Tox21).
Values joined by “and” are separate entries in the source; they are usually repeats but may differ in a detail not shown here. Equal entries are not always repeated. Values without a mark were called inactive. Active and inactive are the calls of the source. Unless noted, the call rests on the fitted dose curve; in most records, active means well fitted curve in the direction sought with a large enough effect in the repeat runs; inconclusive means weak or mixed curves; inactive means flat fitted curve, though single readings scatter.

System: not listed separately
Assay: qHTS assay to test for compound auto fluorescence at 535 nm (green) in HepG2 cell free culture (AID 720686)
Settings: Cell-free medium, green autofluorescence 485/535 nm; series mostly up to 91.3 µM; fluorescence, % of fluorescein control: at the top concentration
On the % scale 0 is the no-effect control and ±100 the full control effect.

| Compound | fluorescence, % of fluorescein control | Potency |
| --- | --- | --- |
| O=c1c2ccccc2c(=O)c2c1cc(Cl)c1[nH]c3c([nH]c12)c(Cl)cc1c(=O)c2ccccc2c(=O)c13 | 0.035% | – |
| CCN(CC)CCN1C(=O)CN=C(c2ccccc2F)c2cc(Cl)ccc21 | 0.0446% [at 46 µM] | – |
| CNC(=O)O/N=C(\C)C(C)S(C)(=O)=O (stereo not given) | -0.121% [at 920 µM] | – |
| O=C(NC(=O)c1c(F)cccc1F)Nc1ccc(Oc2ccc(C(F)(F)F)cc2Cl)cc1F | 0.0041% | – |
| CN(C)C(=S)SSC(=S)N(C)C | – | inactive |
| Oc1cc(Cl)c(Cl)c(Cl)c1Cl | -0.0345% | – |
| O=[N+]([O-])c1ccc(Cl)c(Cl)c1Cl | -0.174% | – |
| Cc1cccc(Cc2cnc[nH]2)c1C | 0.0164% [at 46 µM] | – |
| O=NN(CCO)CCO | -0.0168% | – |
| C=CC(=O)[O][Sn]([CH2]CCC)([CH2]CCC)[CH2]CCC | -0.0009% | – |
| CSSC | -0.0172% [at 95.7 µM] | – |
| CCC[CH2][Sn]([CH2]CCC)([CH2]CCC)[CH2]CCC | -0.0021% | – |
| CCCCON=O | 0.09% [at 95.7 µM] | – |
| CNC(=O)Oc1cc(C)cc(C(C)C)c1 | 0.0239% | – |
| CCc1cccc(C)c1N(C(=O)CCl)[C@@H](C)COC | 0.124% | – |
| CN1C(=O)[C@@H](NC(=O)c2cc3ccccc3[nH]2)N=C(c2ccccc2)c2ccccc21 | 0.0469% [at 46 µM] | – |

| Compound | fluorescence, % of fluorescein control | Potency |
| --- | --- | --- |
| O=C(N[C@@H]1N=C(c2ccccc2F)c2cccc3c2N(CC3)C1=O)c1cc2ccccc2[nH]1 | -0.0844% [at 46 µM] | – |
| CCCCc1ccccc1 | -0.0621% | – |
| CCn1cc[n+](C)c1 (tested in a mixture with another compound) | -0.0374% | – |
| CCCCC(CC)COC(=O)c1ccccc1C(=O)OCC(CC)CCCC (stereo not given) | -0.166% | – |
| CNC(=O)CSP(=O)(OC)OC | 0.188% | – |
| [Cl][Hg][c]1ccccc1 | -0.0032% | – |
| Cc1ccc2cc3c(ccc4ccccc43)c3c2c1CC3 | 0.233% [at 46 µM] | – |
| CSC(C)(C)/C=N/O | -0.0029% | – |
| CCNS(=O)(=O)C(F)(F)C(F)(F)C(F)(F)C(F)(F)C(F)(F)C(F)(F)C(F)(F)C(F)(F)F | 0.0095% | – |
| CC(Cl)CCl (stereo not given) | 0.072% | – |
| CCOP(=O)(OCC)Oc1nc(Cl)c(Cl)cc1Cl | -0.169% | – |
| CNC(C)(C)Cc1ccccc1 | 0.134% [at 18.6 µM] | – |
| C[N+]1(C)[C@@H]2CC[C@H]1CC(OC(=O)C(CO)c1ccccc1)C2 (stereo not given in full) | – | inactive |
| C=CC(=C)C | 0.0457% | – |
| Cc1cnc2c(C(=O)O)c(Cl)ccc2c1 | -0.0013% | – |

System: not listed separately
Assay: qHTS assay to test for compound auto fluorescence at 460 nm (blue) in HepG2 cells (AID 720687)
Settings: autofluorescence 405/460 nm, 1 h; series mostly up to 91.3 µM; fluorescence, % of fluorescent control: at the top concentration
In short: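 Blue-channel autofluorescence (Ex/Em 405/460 nm, triamterene-equivalent) was measured after 1 hr compound exposure at 37 C, 5% CO2. Cells were HepG2, plated overnight at 37 C in MEM plus 10% FBS.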

| Compound | fluorescence, % of fluorescent control | Potency |
| --- | --- | --- |
| O=c1c2ccccc2c(=O)c2c1cc(Cl)c1[nH]c3c([nH]c12)c(Cl)cc1c(=O)c2ccccc2c(=O)c13 | 0.568% | – |
| CCN(CC)CCN1C(=O)CN=C(c2ccccc2F)c2cc(Cl)ccc21 | 0.0034% [at 46 µM] | – |
| CNC(=O)O/N=C(\C)C(C)S(C)(=O)=O (stereo not given) | -0.0344% [at 920 µM] | – |
| CCCCCCC[CH2][Sn]([Cl])([Cl])[CH2]CCCCCCC | -0.0855% | – |
| O=C(NC(=O)c1c(F)cccc1F)Nc1ccc(Oc2ccc(C(F)(F)F)cc2Cl)cc1F | 0.0923% | – |
| CN(C)C(=S)SSC(=S)N(C)C | – | inactive |
| Nc1nc(N)nc(Cl)n1 | 0.0198% | – |
| Oc1cc(Cl)c(Cl)c(Cl)c1Cl | -0.0817% | – |
| O=[N+]([O-])c1ccc(Cl)c(Cl)c1Cl | -0.0564% | – |
| Cc1cccc(Cc2cnc[nH]2)c1C | 0.0099% [at 46 µM] | – |
| O=NN(CCO)CCO | -0.0933% | – |
| C=CC(=O)[O][Sn]([CH2]CCC)([CH2]CCC)[CH2]CCC | -0.0238% | – |
| CSSC | -0.186% [at 95.7 µM] | – |
| CCC[CH2][Sn]([CH2]CCC)([CH2]CCC)[CH2]CCC | -0.0421% | – |
| CCCCON=O | 0.158% [at 95.7 µM] | – |
| CNC(=O)Oc1cc(C)cc(C(C)C)c1 | 0.0061% | – |
| CCc1cccc(C)c1N(C(=O)CCl)[C@@H](C)COC | 0.0071% | – |
| NC(=O)C(Cl)Cl | -0.0388% | – |
| CN1C(=O)[C@@H](NC(=O)c2cc3ccccc3[nH]2)N=C(c2ccccc2)c2ccccc21 | 0.0424% [at 46 µM] | – |

| Compound | fluorescence, % of fluorescent control | Potency |
| --- | --- | --- |
| O=C(N[C@@H]1N=C(c2ccccc2F)c2cccc3c2N(CC3)C1=O)c1cc2ccccc2[nH]1 | 0.0607% [at 46 µM] | – |
| CCCCc1ccccc1 | -0.0241% | – |
| Clc1ccc(C(Cl)(Cl)Cl)cc1Cl | -0.0839% | – |
| CCn1cc[n+](C)c1 (tested in a mixture with another compound) | -0.0786% | – |
| CCCCC(CC)COC(=O)c1ccccc1C(=O)OCC(CC)CCCC (stereo not given) | -0.281% | – |
| CNC(=O)CSP(=O)(OC)OC | -0.151% | – |
| [Cl][Hg][c]1ccccc1 | 0.0979% | – |
| ClCBr | 0.0178% [at 95.7 µM] | – |
| Cc1ccc2cc3c(ccc4ccccc43)c3c2c1CC3 | 0.901% [at 46 µM] | – |
| CSC(C)(C)/C=N/O | 0.114% | – |
| CCNS(=O)(=O)C(F)(F)C(F)(F)C(F)(F)C(F)(F)C(F)(F)C(F)(F)C(F)(F)C(F)(F)F | 0.0174% | – |
| CCOP(=S)(NC(C)C)Oc1ccccc1C(=O)OC(C)C (stereo not given) | -0.0113% | – |
| CC(Cl)CCl (stereo not given) | 0.084% | – |
| CCOP(=O)(OCC)Oc1nc(Cl)c(Cl)cc1Cl | -0.135% | – |
| CNC(C)(C)Cc1ccccc1 | -0.0567% [at 18.6 µM] | – |
| C[N+]1(C)[C@@H]2CC[C@H]1CC(OC(=O)C(CO)c1ccccc1)C2 (stereo not given in full) | – | inactive |
| C=CC(=C)C | -0.112% | – |
| Cc1cnc2c(C(=O)O)c(Cl)ccc2c1 | -0.076% | – |

Target: Glucocorticoid receptor (Homo sapiens) (UniProt P04150)
Assay: qHTS assay to identify small molecule agonists of the glucocorticoid receptor (GR) signaling pathway (AID 720691; active means well fitted activation curve with a large enough effect in the signal ratio in the repeat runs, not every such curve was filed as active; inconclusive means weak or mixed curves, or effect the other way; inactive means no such curve, though single readings can be large or run the other way; the % refers to the signal ratio)
Settings: GR-bla HeLa, beta-lactamase reporter ratio, 18 h; activation: at 62.4 µM (top of the series)
In short: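 A HeLa cervical cancer line expressing GR and a glucocorticoid response element-driven beta-lactamase gene is treated with compounds for 18 h; LiveBLAzer B/G FRET substrate is then applied and fluorescence read.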

Chain of Glucocorticoid receptor (Homo sapiens) (P04150 whole entry, looked up): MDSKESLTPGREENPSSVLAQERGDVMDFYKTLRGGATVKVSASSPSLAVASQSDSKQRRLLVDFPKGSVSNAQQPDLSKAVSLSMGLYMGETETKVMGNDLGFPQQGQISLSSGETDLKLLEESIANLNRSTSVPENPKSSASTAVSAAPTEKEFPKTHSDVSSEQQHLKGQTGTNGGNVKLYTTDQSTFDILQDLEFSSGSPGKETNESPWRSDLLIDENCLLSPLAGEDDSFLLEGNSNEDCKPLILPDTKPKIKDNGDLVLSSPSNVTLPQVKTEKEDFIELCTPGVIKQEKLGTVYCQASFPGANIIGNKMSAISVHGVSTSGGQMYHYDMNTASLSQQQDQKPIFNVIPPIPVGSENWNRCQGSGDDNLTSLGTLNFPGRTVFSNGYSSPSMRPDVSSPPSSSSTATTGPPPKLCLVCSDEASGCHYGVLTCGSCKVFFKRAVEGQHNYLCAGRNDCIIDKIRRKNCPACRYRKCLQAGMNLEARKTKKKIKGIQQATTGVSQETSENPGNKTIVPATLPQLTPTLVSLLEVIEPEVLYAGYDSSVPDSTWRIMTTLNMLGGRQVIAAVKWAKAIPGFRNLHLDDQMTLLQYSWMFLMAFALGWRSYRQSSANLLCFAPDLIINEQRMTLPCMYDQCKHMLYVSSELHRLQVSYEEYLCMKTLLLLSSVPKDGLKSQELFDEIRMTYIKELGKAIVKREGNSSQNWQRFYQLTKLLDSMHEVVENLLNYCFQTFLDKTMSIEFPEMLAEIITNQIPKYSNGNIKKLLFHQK

| Compound | activation | Potency |
| --- | --- | --- |
| O=c1c2ccccc2c(=O)c2c1cc(Cl)c1[nH]c3c([nH]c12)c(Cl)cc1c(=O)c2ccccc2c(=O)c13 | -6.53% | – |
| CCN(CC)CCN1C(=O)CN=C(c2ccccc2F)c2cc(Cl)ccc21 | 0.814% | – |
| CNC(=O)O/N=C(\C)C(C)S(C)(=O)=O (stereo not given) | -0.286% [at 765 µM] | – |
| CN(C)C(=S)SSC(=S)N(C)C | -15.4% [inconclusive] (active) and -4.77% [inconclusive] (active) | – |
| Nc1nc(N)nc(Cl)n1 | -0.229% | – |
| Cc1cccc(Cc2cnc[nH]2)c1C | 1.16% | – |
| O=NN(CCO)CCO | -0.439% | – |
| CCCCON=O | 0.104% [at 79.2 µM] | – |
| NC(=O)C(Cl)Cl | 0.627% | – |
| CCCCc1ccccc1 | 1.25% | – |
| Clc1ccc(C(Cl)(Cl)Cl)cc1Cl | -2.13% | – |
| CCCCC(CC)COC(=O)c1ccccc1C(=O)OCC(CC)CCCC (stereo not given) | 1.79% | – |
| CNC(=O)CSP(=O)(OC)OC | 0.582% | – |
| ClCBr | 1.71% [at 79.2 µM] | – |
| Cc1ccc2cc3c(ccc4ccccc43)c3c2c1CC3 | -3.2% | – |
| CSC(C)(C)/C=N/O | -2.99% | – |
| CCOP(=S)(NC(C)C)Oc1ccccc1C(=O)OC(C)C (stereo not given) | -10.9% | – |
| CC(Cl)CCl (stereo not given) | -0.509% | – |
| CCOP(=O)(OCC)Oc1nc(Cl)c(Cl)cc1Cl | -0.771% | – |
| CNC(C)(C)Cc1ccccc1 | -1.79% [at 29.2 µM] | – |
| C[N+]1(C)[C@@H]2CC[C@H]1CC(OC(=O)C(CO)c1ccccc1)C2 (stereo not given in full) | – | inactive |
| Cc1cnc2c(C(=O)O)c(Cl)ccc2c1 | -1.58% | – |
